Bioassay records: PubChem BioAssay, National Center for Advancing Translational Sciences (NCATS)
Sampled rows, rich in hits. Any-hit rate of the full collection: about 19%.
DT40 TDP1 no CPT – qHTS for Inhibitors of human tyrosyl-DNA phosphodiesterase 1 (TDP1): qHTS in cells in absence of CPT; 420,000 tested, 15% active; Potency, µM (top dose mostly 46.2 µM), inactives show at the top dose activity change, negative = growth inhibition, most hits filed as inhibitors; DT40 Tdp1-/- hTDP1 cells, no CPT, ATP luminescence, 48 h; also: nearly all actives have a fitted effect of over 55% in size
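Luminescent ATP content (CellTiter-Glo) served as the growth readout. Knockout chicken DT40 cells expressing human TDP1 were exposed to compounds without camptothecin for a minimum 48 hr at 37 °C.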
KB-3-1 tox – kills parental KB-3-1 adenocarcinoma cells | Potency, µM (highest dose often 46.1 µM), most hits filed as cytotoxic | KB-3-1 viability, CellTiter-Glo ATP luminescence, 72 h | 400,000 tested, 1.4% active; also: nearly all actives have a fitted effect of over 60% in size
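Screening of KB-3-1 cells (DMEM, 10% FBS, phenol-red free) ran from lowest to highest compound concentration; after 72 h at 37 °C viability was read luminescently and curves fitted.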
KB-V1 MDR tox – kills drug-selected multidrug resistant KB-V1 cells. KB-V1 MDR cells viability, CellTiter-Glo, 72 h. Potency, µM (titrated, usually from 46.1 µM), most hits filed as cytotoxic. 400,000 tested, 3.4% active. AID 1347076; also: nearly all actives have a fitted effect of over 60% in size
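Compound-treated KB-V1 multidrug-resistant cells, 72 h, 37 degrees C; viability by CellTiter-Glo. Fitted qHTS curves give the values.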
TDP1 cell CPT – DT40-hTDP1 cell growth loss with CPT; chicken DT40 Tdp1-/-;hTDP1 cells + 20 nM CPT, ATP luminescence, 48 h; 420,000 tested, 12% active; Potency, µM (top dose mostly 46.2 µM), for inactives: at the highest dose activity change, negative = growth inhibition, hits mostly inhibitors; also: nearly all actives have a fitted effect of over 55% in size
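Cell growth measured by CellTiter-Glo luminescence after a minimum 48 h, 37 C compound exposure with 20 nM CPT in Tdp1-knockout DT40 cells stably expressing hTDP1, seeded 400/well; qHTS titration format.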
HT1080NT lethal – kills 2HG-producing HT-1080-NT fibrosarcoma cells; HT-1080-NT fibrosarcoma viability, CellTiter-Glo ATP luminescence, 48 h; Potency, µM (titrated, usually from 46.1 µM), inactives show at the top dose activity, negative = less viability, hits mostly cytotoxic; 360,000 tested, 1.6% active; AID 686970;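 also: NT is the 2HG producing partner of a matched IDH1 knockdown line; 0% = DMSO-treated cells and -100% = media-only wells without cells; nearly all actives have a fitted effect of over 55% in size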
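Read-out is CellTiter-Glo luminescence after 10 minutes at room temperature, following 48 hours' compound treatment of HT-1080-NT cells (750 cells/well, RPMI, 5% FBS, 37 degrees C).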
HT1080 IDH1KD tx – kills HT-1080 cells with IDH1 knockdown; HT-1080 IDH1 knockdown viability, ATP luminescence, 48 h; Potency, µM (highest dose often 46.1 µM), without a hit: at the highest dose activity, negative = toxicity, hits mostly cytotoxic; 360,000 tested, 2% active; AID 686971;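 also: 0% = DMSO wells and -100% = cell-free medium wells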
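IDH1KD HT-1080 cells, 750/well, RPMI + 5% FBS; compound pinned after 2 h settling; 48 h, 37 °C; CellTiter-Glo luminescence; % activity normalised to DMSO and no-cell wells; curves fitted, classed by r2 and efficacy.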
* hit, by the source's call; i = inactive; ? = inconclusive; . = no result given; [ ] = dose if it differs, or a comment. Calls follow the shape of the dose curve; as a rule, active = well fitted curve in the direction sought with a large enough effect; inconclusive = small, poorly fitted or top-dose-only effect, or another doubt; inactive = no such curve, though single readings can be large; an effect the other way counts as inactive or inconclusive. Unless noted, % is scaled to controls: 0 for no effect and ±100 for the full control effect; potency is read from the fitted curve at half-maximal effect.

SMILES | DT40 TDP1 no CPT | KB-3-1 tox | KB-V1 MDR tox | TDP1 cell CPT | HT1080NT lethal | HT1080 IDH1KD tx
COc1ccc(NC(=O)Nc2cc(C(=O)NCc3ccc(C)cc3)ccc2N2CCCC2)cc1 | -8.7% | i | i | -9.5% | . | .
O=C(Nc1ccncc1)c1cc(C2CCCCN2C(=O)CCCc2ccccc2)on1 (stereo not drawn) | 14.6µM* | i | i | 16.4µM* | -0.4% | -8.6%
Cc1cccc(NC(=O)c2oc3ccc(S(=O)(=O)N(C)C4CCCCC4)cc3c2C)c1C | 8.2µM* | . | . | 10.3µM* | . | .
O=C(c1cccs1)N1CCN(c2cccc(Cl)c2)CC1 | -1.5% | i | i | -10.0% | 1.3% | -0.3%
CCOc1cc2c3c(c1)C1(OCCO1)C(=O)N3C(C)(C)CC2C (stereo not drawn) | ? | i | i | ? | -1.4% | -2.3%[9.24 µM]
CSc1cccc(N2CC(C(=O)N(CC(C)C)c3c(N)n(Cc4ccccc4)c(=O)[nH]c3=O)CC2=O)c1 (stereo not drawn) | -16.4% | i | i | -2.9% | 4.3% | 8.0%
C[C@@H]1CN([C@@H](C)CO)C(=O)c2cc(NC(=O)Nc3ccccc3)ccc2O[C@@H](C)CCCCO[C@H]1CN(C)C(=O)Nc1ccc(C(F)(F)F)cc1 | ? | i | i | ? | -16.9% | -20.1%
CCN(CC)S(=O)(=O)c1ccc(N)cc1 | -2.6% | i | i | 5.8% | -0.3% | -0.8%
CSc1ccc(CCNC(=O)NCc2noc3ccccc23)cc1 | ? | i | i | ? | . | .
COc1cc(C(=O)Nc2nc3ccc(C)cc3s2)ccc1OCc1c(C)noc1C | 17.8µM* | ? | ? | 17.8µM* | 5.1% | 3.0%
CC(/C=C/C=C/c1ccccc1)=N/NC(=O)CNc1ccccc1C | ? | i | i | 10.3µM* | -1.8% | 2.8%
CCCn1c(SCC(=O)N2CCCCC2)nc2c1c(=O)n(C)c(=O)n2C | -10.2% | i | i | -1.5% | -0.3% | 1.1%
CN(Cc1ccc(OC(F)F)cc1)C(=O)c1cccc(S(=O)(=O)N2CCN(c3ccccc3)CC2)c1 | 2.91µM* | 7.31µM* | i | 14.6µM* | -5.9% | -18.9%
CC(=O)c1cccc(S(=O)(=O)N2CCCC(c3nc(-c4ccc(C)o4)no3)C2)c1 (stereo not drawn) | ? | i | i | 18.4µM* | 2.7% | 8.0%
Cc1noc(C)c1C(=O)N1CCC2(CC1)CCN(C(c1ccccc1)c1ccccc1)CC2 | ? | . | . | -27.2% | . | .
C[C@@H]1CN([C@H](C)CO)C(=O)CCCn2cc(nn2)CO[C@H]1CN(C)C(=O)Cc1ccccc1 | -14.3% | i | i | -24.8% | 2.4% | 2.8%
N#CC1=C(SCC(=O)c2ccccc2)NC2=C(C(=O)CCC2)C1c1ccco1 (stereo not drawn) | 2.59µM* | 18.4µM* | ? | 2.91µM* | ? | 4.61µM*
COC(=O)c1ccc(Cn2cnc3c(Cl)ncnc32)cc1 | ? | i | i | ? | ? | 8.5%
Cc1cc(-n2c(C)c3c(C)nnc(C)c3c2C)ccc1N | ? | i | i | 8.2µM* | 2.5% | -1.8%
COc1ccc(CC(N)c2csc(NC(=O)c3cccc(OC(F)(F)F)c3)n2)cc1 (stereo not drawn) | 11.6µM* | ? | ? | 14.6µM* | 20.6µM* | 20.6µM*
CN1/C(=C/C=N/n2cnnc2)C(C)(C)c2ccccc21 | 23.1µM* | i | ? | 18.4µM* | 0.0% | 0.0%
O=C1CN(C(=O)/C=C/c2ccco2)c2ccccc2N1 | ? | i | i | -9.1% | -6.7% | -6.0%
Cc1c(C(=O)N2CCCCC2)c(S(=O)(=O)N2c3ccccc3CC2C)c(C)n1C (stereo not drawn) | -25.5% | i | i | ? | 2.9% | 12.0%
CCC(=O)N1CCCc2cc(S(=O)(=O)CCC(=O)Nc3ccccc3C)ccc21 | -27.5% | i | i | -15.2% | 12.2% | -4.9%
Cc1cc2nc(-c3cccc(Cl)c3)c(CC(C)(C)C)n2c(C)c1Br | ? | i | i | ? | ? | -29.2%
SMILES | DT40 TDP1 no CPT | KB-3-1 tox | KB-V1 MDR tox | TDP1 cell CPT | HT1080NT lethal | HT1080 IDH1KD tx
CCOCCCNC(=O)C(c1ccc(Cl)cc1)N(Cc1cccs1)C(=O)c1ccc(NC(C)=O)cc1 (stereo not drawn) | 16.4µM* | i | i | 14.6µM* | . | .
Cc1ccc(Cn2cc(CN(C)C3CN(Cc4cn(Cc5ccc(C)cc5)nn4)S(=O)(=O)C3)nn2)cc1 (stereo not drawn) | ? | i | ? | ? | 1.5% | 12.4%
O=C(NCc1ccc(F)cc1)c1cc(C2CCCCN2S(=O)(=O)Cc2ccccc2)on1 (stereo not drawn) | ? | i | i | ? | -2.0% | -4.5%
CCOC(=O)c1c(NC(=O)COC(=O)c2ccc(O)cc2)sc(C(=O)NC)c1C | 20.6µM* | i | i | 18.4µM* | -7.0% | -11.1%
CCOC(=O)c1c(C)n(-c2ccccc2)c2ccc(OC(=O)c3ccccc3)cc12 | 16.4µM* | . | . | ? | . | .
COc1ccc(-c2cc(C(F)(F)F)nc(SCCC(=O)Nc3cc(C)on3)n2)cc1 | -13.9% | i | i | -16.3% | -0.5% | -3.4%
O=C(Nc1cc([N+](=O)[O-])c2[nH]c(=O)c3ccccc3c2c1)C(F)(F)F | 1.84µM* | i | ? | 0.291µM* | -2.1% | ?
COc1ccccc1CNC(=O)c1cc(-c2ccc(F)cc2OC)n[nH]1 | ? | i | i | -22.4% | -5.1% | -2.2%
O=C(Nc1c(C(=O)N2CCN(c3ccccc3F)CC2)oc2ccccc12)c1ccccc1F | 14.6µM* | i | ? | 13µM* | . | .
CCOC(=O)C1C(=O)CC(C)(O)C(C(=O)OCC)C1/C=C/c1ccccc1 (stereo not drawn) | -13.0% | i | 18.4µM* | -23.5% | 1.5% | -1.1%
Cc1cc(C)n(C(C)CC(=O)N2CCc3ccccc32)n1 (stereo not drawn) | ? | i | i | -2.7% | 4.8% | 3.6%
COc1cc(NC(=O)CCc2c(C)nc3nc(C)nn3c2C)cc(OC)c1 | -26.6% | i | i | -0.7% | 0.3% | 3.3%
C/C(=N\NC1=NCCN1)c1ccccc1 | ? | i | i | 5.0% | 1.3% | 3.4%
COc1cc(CN2CCOc3ccc(CN4CCC(O)(c5cccnc5)CC4)cc3C2)ccc1F | ? | . | . | 6.5%[9.04 µM] | . | .
CCOC(=O)c1ccc(Nc2nnc(C)c3ccccc23)cc1 | 16.4µM* | i | i | -11.6% | ? | -3.1%
COc1ccccc1NC(=O)CSc1oc(-c2cccs2)nc1S(=O)(=O)c1ccc(Br)cc1 | ? | i | i | 23.1µM* | . | .
COc1cc(SSc2cc(OC)cc([N+](=O)[O-])c2N)c(N)c([N+](=O)[O-])c1 | 4.11µM* | ? | ? | 4.61µM* | -0.7% | -12.0%
CC(/C=C/c1ccccc1)=N/NC(=O)c1cc([N+](=O)[O-])cc([N+](=O)[O-])c1 | 5.17µM* | ? | i | 5.17µM* | -1.1% | 1.9%
CCCCc1ccc(S(=O)(=O)NC(=O)C2(C)CCN2C(=O)c2cccc(F)c2)cc1 (stereo not drawn) | -5.3% | i | i | -11.8% | 0.0% | 2.0%
